Here are results for eight compounds from PubChem BioAssay (NCI).

About 83,000 compounds went through this panel and 20% of them were active in at least one assay; those are over-represented in the sample as a whole.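 A percent growth of 40 corresponds to 60% growth inhibition; 0 means no net growth; -100 means all cells died. Active threshold: below 10.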 Values without a mark were called inactive. Active and inactive are the calls of the source.

Among the test systems are SR leukemia; RPMI-8226 leukemia; OVCAR-8 ovarian; OVCAR-5 ovarian; OVCAR-4 ovarian; SK-OV-3 ovarian; IGROV1 ovarian; OVCAR-3 ovarian; HS 578T breast; NCI/ADR-RES ovarian; T-47D breast; BT-549 breast; MDA-MB-435 melanoma; SW-620 colon; MCF7 breast; HCT-116 colon; HCC-2998 colon; KM12 colon.
Holding throughout (experiment): NCI-60 one-dose screen, 48 h (100 = growth as untreated, 0 = no growth, -100 = all killed)
What all share (details): 10 µM unless noted

With `COc1ccc(-c2conc2-n2nc(-c3ccccc3)nc2-c2ccccc2)cc1`, the growth in the experiment with SR leukemia is 76.2%; in the experiment with RPMI-8226 leukemia, 106%; with OVCAR-8 ovarian it was 110%; in the experiment on OVCAR-5 ovarian it was 104%; in the experiment with OVCAR-4 ovarian, 104%; with SK-OV-3 ovarian, 107%. Further, the growth with IGROV1 ovarian is 101%; with OVCAR-3 ovarian, 131%; in the experiment with HS 578T breast it was 111%; with NCI/ADR-RES ovarian it was 99.1%; in the experiment on T-47D breast it was 102%; in the experiment on BT-549 breast, 104%. Moreover, the growth with MDA-MB-435 melanoma is 105%; with SW-620 colon, 104%; in the experiment on MCF7 breast it was 89.1%; in the experiment on HCT-116 colon, 97.2%; with HCC-2998 colon, 105%; in the experiment with KM12 colon it was 110%.

As for `C=C(C)[C@@H]1CC[C@]2(C(=O)O)CC[C@]3(C)[C@H](CC[C@@H]4[C@@]5(C)C[C@@H](CC#Cc6ccc(C(C)=O)s6)[C@H](O)C(C)(C)[C@@H]5CC[C@]43C)[C@@H]12`, the growth in the experiment on SR leukemia was 78.3%; with RPMI-8226 leukemia it was 40%; in the experiment with OVCAR-8 ovarian, 38.4%; with OVCAR-5 ovarian it was 98%; in the experiment with OVCAR-4 ovarian it was 33.6%; in the experiment on SK-OV-3 ovarian, 27.7%. Moreover, the growth was 89.1% with IGROV1 ovarian; 58.4% in the experiment with OVCAR-3 ovarian; 73.1% in the experiment with HS 578T breast; 76.3% in the experiment with NCI/ADR-RES ovarian; 51.5% with T-47D breast; 53.1% in the experiment on BT-549 breast. Besides, the growth in the experiment on MDA-MB-435 melanoma was 81.5%; with SW-620 colon it was 59.8%; in the experiment on MCF7 breast, 55%; with HCT-116 colon, 26%; in the experiment with HCC-2998 colon, 62.9%; in the experiment with KM12 colon it was 18.1%.

`COc1cc2ncnc(Nc3ccc(S(=O)(=O)Nc4cc(C)on4)cc3)c2cc1OCCCN1CCN(c2ccc([N+](=O)[O-])cc2)CC1`: the growth in the experiment on SR leukemia is 114%; in the experiment on RPMI-8226 leukemia it was 109%; in the experiment on OVCAR-8 ovarian it was 104%; in the experiment with OVCAR-5 ovarian, 106%; with OVCAR-4 ovarian, 111%; in the experiment with SK-OV-3 ovarian, 99%. For the same compound, the growth with IGROV1 ovarian is 108%; in the experiment with OVCAR-3 ovarian, 103%; in the experiment with HS 578T breast it was 101%; in the experiment on NCI/ADR-RES ovarian it was 106%; in the experiment with T-47D breast it was 102%; in the experiment on BT-549 breast, 109%. The growth in the experiment on MDA-MB-435 melanoma was 103%; with SW-620 colon, 105%; in the experiment on MCF7 breast it was 106%; in the experiment with HCT-116 colon, 109%; with HCC-2998 colon it was 111%; in the experiment on KM12 colon, 106%.

Turning to `CC(C)=CC[C@@H]1CC2(CC=C(C)C)C(=O)C(OC3(C(=O)c4ccccc4)C(=O)C4(CC=C(C)C)C[C@@H](CC=C(C)C)C(C)(C)C(CC=C(C)C)(C4=O)C3=O)(C(=O)c3ccccc3)C(=O)C(CC=C(C)C)(C2=O)C1(C)C` (some centres not stated), the growth is 4.95% (active) with SR leukemia; -23% (active) in the experiment with RPMI-8226 leukemia; 1.06% (active) in the experiment with OVCAR-8 ovarian; 14.9% with OVCAR-5 ovarian; 20.4% in the experiment on OVCAR-4 ovarian; 2.61% (active) in the experiment on SK-OV-3 ovarian. For the same compound, the growth is 15.5% in the experiment with IGROV1 ovarian; -9.05% (active) with OVCAR-3 ovarian; 1.98% (active) with HS 578T breast; 5.81% (active) in the experiment on NCI/ADR-RES ovarian; 1.58% (active) in the experiment with T-47D breast; -2.41% (active) in the experiment with BT-549 breast. Also, the growth with MDA-MB-435 melanoma was 6.28% (active); in the experiment on SW-620 colon, 9.62% (active); with MCF7 breast, 2.12% (active); in the experiment on HCT-116 colon, -33.4% (active); with HCC-2998 colon it was 10.7%; in the experiment with KM12 colon, 6.68% (active).

As to `CCC(=O)NC1=C(Cl)C(=O)C(NC(=O)CC)=C(Cl)C1=O`, the growth in the experiment with SR leukemia is -55.1% (active); with RPMI-8226 leukemia, -34.3% (active); with OVCAR-8 ovarian, 99.3%; in the experiment on OVCAR-5 ovarian, 107%; in the experiment on OVCAR-4 ovarian, -98.5% (active); in the experiment with SK-OV-3 ovarian, 99.9%. Moreover, the growth is 116% in the experiment with IGROV1 ovarian; -94.5% (active) in the experiment on OVCAR-3 ovarian; 135% with HS 578T breast; 101% with NCI/ADR-RES ovarian; -54.4% (active) with T-47D breast; 119% in the experiment with BT-549 breast. The growth in the experiment with MDA-MB-435 melanoma is 136%; in the experiment with SW-620 colon, -72.1% (active); in the experiment with MCF7 breast, 28.3%; with HCT-116 colon, -93.1% (active); in the experiment on HCC-2998 colon, 103%; in the experiment with KM12 colon, 109%.

As for `CC1CCCN(CCCCOc2ccc(-c3ccc(C#N)cc3)cc2)C1` (configuration not stated), the growth is 86.8% with SR leukemia; 71.1% with RPMI-8226 leukemia; 82.3% in the experiment on OVCAR-8 ovarian; 97.1% in the experiment with OVCAR-5 ovarian; 93.8% in the experiment with OVCAR-4 ovarian; 95.3% with SK-OV-3 ovarian. In addition, the growth was 107% in the experiment with IGROV1 ovarian; 98.6% in the experiment with OVCAR-3 ovarian; 87.4% in the experiment with HS 578T breast; 89.7% in the experiment with NCI/ADR-RES ovarian; 79.1% in the experiment on T-47D breast; 85.6% in the experiment with BT-549 breast. Besides, the growth in the experiment with MDA-MB-435 melanoma is 99.4%; with SW-620 colon, 96.8%; in the experiment with HCT-116 colon, 87.8%; in the experiment on HCC-2998 colon, 86.6%; with KM12 colon, 96.1%.

In the case of `O=C(Nc1ccc(Br)cc1)Nc1cccc(Br)c1`, the growth in the experiment with SR leukemia was 38%; with RPMI-8226 leukemia, 8.97% (active); in the experiment on OVCAR-8 ovarian it was 48.8%; in the experiment with OVCAR-5 ovarian, 76.8%; with OVCAR-4 ovarian it was 28.8%; with SK-OV-3 ovarian it was 75.2%. The growth with IGROV1 ovarian was 25.5%; in the experiment with OVCAR-3 ovarian it was 16.2%; with HS 578T breast it was 76%; in the experiment on NCI/ADR-RES ovarian it was 46.4%; in the experiment on T-47D breast, -10.5% (active); in the experiment on BT-549 breast it was 58.2%. For the same compound, the growth in the experiment with SW-620 colon was 29%; in the experiment on MCF7 breast, 13.3%; in the experiment on HCT-116 colon, 27.5%; in the experiment with HCC-2998 colon, 27.6%; in the experiment on KM12 colon, 13.2%.

As to `Clc1ccc(C2=NN[C@H](c3cn(-c4ccccc4)nc3-c3ccccc3)C2)cc1`, the growth in the experiment on SR leukemia is 104%; in the experiment on RPMI-8226 leukemia, 87.5%; in the experiment on OVCAR-8 ovarian, 33.6%; in the experiment on OVCAR-5 ovarian, 83.6%; in the experiment on OVCAR-4 ovarian, 68.1%; in the experiment with SK-OV-3 ovarian, 61.6%. Moreover, the growth is 79.5% in the experiment with IGROV1 ovarian; 58.6% with OVCAR-3 ovarian; 74.2% in the experiment on HS 578T breast; 55.9% in the experiment on NCI/ADR-RES ovarian; 46.4% with T-47D breast; 92.7% with BT-549 breast. In addition, the growth was 47.3% with MDA-MB-435 melanoma; 48.7% in the experiment with SW-620 colon; 66.2% with MCF7 breast; 0.0078% (active) with HCT-116 colon; 90.7% in the experiment with HCC-2998 colon; 74% in the experiment with KM12 colon.
